HEK293 cAMP ctrl: parental HEK293 cAMP activation (counter-screen) | parental HEK293 CNG cAMP sensor, membrane potential fluorescence | actives 2.5% (n = 73,000) | Potency, µM (doses to about 57.1 µM), inactives show top-dose activation, most hits filed as activators | AID 938; also: % of control where 0% means no effect; nearly all actives have a fitted effect of over 55% in size
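Counterscreen for endogenous-receptor signalling: CNG-channel HEK 293 cells report cAMP rise by membrane depolarization. After 60 min dye equilibration with 100 uM RO 20-1724, compounds incubated 30 min before bottom-read fluorescence at 590 nm.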
Tau filament bind: tau filament binding | Potency, µM (highest dose often 57.1 µM), for the others: at the highest dose activity change, negative = inhibition | AID 596 | actives 2% (n = 71,000) | recombinant tau filaments, thioflavin S fluorescence, 15 h; filaments grown with octadecylsulfate alongside compound | P10636;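 also: % is scaled to controls: 0 for no effect and ±100 for the full control effect; actives lower thioflavin S fluorescence by blocking filaments or displacing dye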
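His-tagged recombinant human tau (exons 2, 3, 10; 1 uM final) fibrillized with 30 uM sodium octadecylsulfate, 15 h at 37 C, in pH 7.4 HEPES buffer with 10 uM thioflavine S and 5 mM DTT. Reduced ThS fluorescence (450/510 nm) marks activity.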
ERK AVP block: inhibitors of vasopressin-stimulated ERK signaling pathway | AID 995 | Potency, µM (titrated, usually from 57.5 µM), for the others: at the top dose activity, negative = inhibition, actives largely listed as inhibitors | actives 0.99% (n = 72,000) | HEK293-V1b, vasopressin-stimulated pERK AlphaScreen; also: % is scaled to controls: 0 for no effect and ±100 for the full control effect; nearly all actives have a fitted effect of over 55% in size
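Overnight-seeded V1b-HEK293 cells in 1% FBS got compound, then vasopressin (25 nM final, 5 min, 37C), then lysis buffer. AlphaScreen detection of phospho-ERK; activity normalized to basal and full-stimulation controls.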
FLuc inh: firefly luciferase inhibition; P08659; purified firefly luciferase, luminescence, 8 min; Potency, µM (series often up to 57.1 µM), for inactives: at the highest dose activity change, negative = inhibition, hits mostly inhibitors; actives 2.2% (n = 72,000); also: % is scaled to controls: 0 for no effect and ±100 for the full control effect; nearly all actives have a fitted effect of over 40% in size
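Titration-based qHTS; buffer 50 mM imidazole pH 7.2, 50 mM KCl, 7 mM MgCl2, 10 uM ATP, 0.01% Tween 20, 0.05% BSA; luciferase/luciferin detector mix added after compound; 8 min, ambient; luminescence.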
TSHR ag: activates the human thyroid stimulating hormone receptor; HEK293-CNG-TSHR cells (CNG channel as cAMP sensor), membrane potential dye, cAMP; Potency, µM (series often up to 57.1 µM), for inactives: at the top dose activation, most hits filed as activators; actives 0.48% (n = 73,000); AID 926; active = well fitted activation curve with a large enough effect in the main read-out, with a control signal flat, not every such curve was filed as active; inconclusive = small, poorly fitted or top-dose-only effect, or a change in a side signal; inactive = no such curve, though single readings can be large or run the other way; % of control where 0% means no effect;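 also: the control signal comes from parental cells without the receptor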
Target sequence (P16473 whole entry, looked up): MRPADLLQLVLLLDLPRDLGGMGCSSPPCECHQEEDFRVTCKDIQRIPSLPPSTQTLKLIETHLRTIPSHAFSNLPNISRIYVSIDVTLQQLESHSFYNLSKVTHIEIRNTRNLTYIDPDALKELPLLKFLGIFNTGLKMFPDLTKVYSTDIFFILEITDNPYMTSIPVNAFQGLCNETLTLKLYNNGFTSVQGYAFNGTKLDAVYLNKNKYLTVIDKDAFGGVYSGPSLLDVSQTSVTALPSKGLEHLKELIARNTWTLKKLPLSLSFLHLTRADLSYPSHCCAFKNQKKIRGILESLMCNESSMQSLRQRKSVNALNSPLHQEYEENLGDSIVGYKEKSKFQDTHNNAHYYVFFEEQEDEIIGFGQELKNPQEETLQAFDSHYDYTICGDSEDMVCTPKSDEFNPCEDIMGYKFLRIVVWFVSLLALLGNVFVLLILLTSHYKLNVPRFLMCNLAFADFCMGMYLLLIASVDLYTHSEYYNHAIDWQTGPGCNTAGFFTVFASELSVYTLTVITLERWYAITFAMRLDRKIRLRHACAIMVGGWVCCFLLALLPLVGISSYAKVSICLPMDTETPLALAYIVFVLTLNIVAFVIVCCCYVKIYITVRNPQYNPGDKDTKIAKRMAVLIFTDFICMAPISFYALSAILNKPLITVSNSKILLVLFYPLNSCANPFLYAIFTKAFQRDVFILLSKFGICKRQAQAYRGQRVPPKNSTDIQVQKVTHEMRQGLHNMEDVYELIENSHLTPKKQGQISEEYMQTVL
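HEK 293 cells stably expressing TSHR and a cAMP-gated CNG channel; parental CNG-only cells as counterscreen. Cells preloaded 60 min with membrane potential dye plus 100 uM RO 20-1724, then compound 30 min; fluorescence read at 590 nm.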
Bst PK mod: modulators of Bacillus stearothermophilus pyruvate kinase | purified pyruvate kinase, luminescence ATP production; ribose 5-phosphate activator present at AC10 | Potency, µM | actives 1.2% (n = 51,000) | AID 361; in the data active = potency below about 11 µM; inconclusive = mostly about 12 µM to 25 µM;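 the screen sought inhibitors and activators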;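 also: scaled between full activation by ribose 5 phosphate and full inhibition by luteolin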
* = called active by the depositor; i = inactive; ? = inconclusive; . = no result shown; [ ] = dose if it differs, or a comment. Only some compounds are listed: those with a hit (about 7.2% of all), similar ones and a draw of the others. Unless noted, calls follow the shape of the dose curve; as a rule, active = well fitted curve in the direction sought with a large enough effect; inconclusive = small, poorly fitted or top-dose-only effect, or another doubt; inactive = no such curve, though single readings can be large; an effect the other way counts as inactive or inconclusive. Potency is read from the fitted curve at half-maximal effect.

SMILES | HEK293 cAMP ctrl | Tau filament bind | ERK AVP block | FLuc inh | TSHR ag | Bst PK mod
CCOc1ccc2c(c1)sc(=NC(=O)C1CC1)n2C | 12.1% | -2.1% | -18.3% | 12.6µM* | 8.7%[11.4 µM] | i
CCO[C@H]1O[C@@H]([C@H](COCc2ccccc2)OCc2ccccc2)[C@@H](OCc2ccccc2)[C@H]1O | 1.0%[25.6 µM] | -16.2%[25.6 µM] | 34.5%[25.7 µM] | 0.3%[25.5 µM] | 7.5%[25.6 µM] | .
Cc1cccc(C(OC(=O)c2ccco2)C(=O)NCc2ccccc2)n1 (stereo not given) | 7.3% | -0.6% | -6.8% | 1.1% | -6.3% | >57
CCOc1ccccc1/C=C(\C#N)C(N)=O | 12.1%[11.4 µM] | -4.3%[11.4 µM] | -9.4%[11.5 µM] | 0.5%[11.4 µM] | 3.1%[11.4 µM] | .
CC1=C/C(=N/O)C([C@H]2C=C(C)CC(C)(C)[C@@H]2O)C(C)(C)C1 (stereo not given in full) | 2.0%[11.4 µM] | -11.4%[11.4 µM] | 2.2%[11.5 µM] | 1.3%[11.4 µM] | 7.0%[11.4 µM] | .
COc1ccc(-c2nc3cnc(N4CCOCC4)nc3n(C3CC3)c2=O)cc1 | ? | 103.5% | -12.0% | 0.5%[11.4 µM] | ? | .
COC(=O)[C@@]1(Cc2ccccc2)[C@H]2c3cc(C(=O)N4CCCC4)n(CCSCCO)c3C[C@H]2CN1C(=O)c1ccccc1 | ? | 6.0% | -13.5% | . | ? | .
CNc1nc(-c2ccoc2)nc2ccccc12 | 8.6% | ? | -53.2% | 0.9%[2.29 µM] | -1.0% | .
Cc1cccc(N2CCN(C(=O)CCNS(=O)(=O)c3ccc4c(c3)CCC(=O)N4)CC2)c1C | 7.9% | 0.2% | 25.1µM* | -1.2% | 27.6% | >57
COc1ccc(NC(=O)Nc2ccc3nccnc3c2)cc1 | -23.9%[11.4 µM] | 3.16µM* | -24.8% | 6.31µM* | . | .
O=C(Cc1ccccc1)Nc1ccc(CN2CCOCC2)cc1 | 3.1% | -3.2% | -9.8% | -24.7% | -0.4% | >57
Oc1ccccc1-c1cc(C(F)(F)C(F)F)[nH]n1 | -6.2%[11.4 µM] | -7.1%[11.4 µM] | ? | -4.6% | -16.0%[11.4 µM] | .
Cc1ccc(NC(=O)c2cc(-c3cccc(O)c3)on2)cc1C | 5.3% | 167.9% | 31.6µM* | -19.0% | 1.1% | .
Cc1ccc(Oc2ccc(NC(=O)c3ccco3)cc2)cc1 | 26.8% | -14.3% | ? | -17.9% | . | .
COc1ccc2[nH]cc(CCNc3nc(-c4cccc(C#N)c4)nc4ccccc34)c2c1 | -20.0% | ? | -21.8% | -8.5%[2.29 µM] | 4.8% | .
O=c1cc(Nc2ccc3c(c2)OCO3)[nH]c(=O)n1-c1ccc(Br)cc1 | -8.6% | 15.8µM* | -12.1% | -4.3% | 0.5% | >57
c1ccc(-c2cc(-c3nc(-c4cccnc4)no3)c3ccccc3n2)cc1 | -2.5% | 3.98µM* | -28.0% | 3.2% | 1.0% | .
O=C(NCc1ccc2c(c1)OCO2)c1ccc(-c2ccc(Cl)cc2)o1 | ? | 77.9% | 31.6µM* | 2.8% | ? | .
CCn1cc(SCC(=O)NCc2ccc3c(c2)OCO3)c2ccccc21 | ? | -10.6% | . | 2µM* | ? | .
CCOC(=O)O[C@]1(C(=O)COC(=O)CC)CC[C@@H]2[C@@H]3CCC4=CC(=O)C=C[C@@]4(C)[C@H]3[C@H](O)C[C@]21C | 27.4%[25.6 µM] | -17.6%[25.6 µM] | 13.8%[25.7 µM] | -5.2%[25.5 µM] | -3.1%[25.6 µM] | .
CCOC(=O)c1ccccc1NC(=O)Cn1c(-c2nonc2N)nc2ccccc21 | 25.1µM* | 288.1% | 17.8% | 3.3% | ? | >57
COc1cc2c(cc1OC)-c1c(OC)c(OC)cc3ccnc(c13)C2=O | -4.8% | 31.6µM* | -25.1% | 0.2%[11.4 µM] | -4.5% | .
O=C(O)[C@@H]1[C@@H]2C[C@H]3c4[nH]c5ccccc5c4CCN3C[C@@H]2CC[C@@H]1O | ? | -14.3% | 0.6%[25.7 µM] | 0.6%[11.4 µM] | ? | .
O=C(c1cc(-c2cccc(O)c2)on1)N1CCOCC1 | -1.8% | -3.5% | ? | 12.6µM* | -4.8% | .
O=C(Nc1ccc2c(c1)OCO2)c1cccc2c1C(=O)N(C1CCCCC1)C2 | 18.8% | -26.2% | 40.3% | 1.2% | 3.16µM* | >57
SMILES | HEK293 cAMP ctrl | Tau filament bind | ERK AVP block | FLuc inh | TSHR ag | Bst PK mod
COc1ccc(NC(=O)Nc2cccs2)cc1OC | -2.6% | 135.8% | ? | 25.1µM* | -0.3% | i
Cn1c2ccccc2c2ncn(CCCN3CCOCC3)c(=O)c21 | -5.8% | 4.7% | -0.4% | -0.8% | 8.2%[11.4 µM] | 9.71*
Cc1ccc(S(=O)(=O)N(CC(=O)N2CCC(C(N)=O)CC2)Cc2ccc(F)cc2)cc1 | 2.2% | 4.2% | -1.8% | -6.4% | 3.6% | .
COc1ccc(Nc2cc(C)nc3ncnn23)c(OC)c1 | -1.5% | 6.9% | -18.7% | -0.1% | 3.4% | .
CCC(=C(CC)c1ccc(O)cc1)c1ccc(O)cc1 | 16.0%[25.6 µM] | 4.7%[25.6 µM] | 23.4%[25.7 µM] | 0.8%[25.5 µM] | 0.8%[25.6 µM] | .
Cc1ccc2nc3ccc(N4CCN(C)CC4)nn3c(=O)c2c1 | 3.8% | -1.1% | -4.0% | 7.94µM* | 5.2%[11.4 µM] | .
OC(CNc1nc2ccccc2s1)c1ccccc1 (stereo not given) | -9.4% | 9.1% | 25.1µM* | -12.5% | -5.2% | >57
CCN1CCCC1Cn1c(-c2ccccc2)nc2c(NCc3ccccc3)nc(C)nc21 (stereo not given) | ? | 61.8% | -14.6% | . | ? | .
NC(=O)NCC12CC3CC(CC(C3)C1)C2 | 2.3% | 9.4% | -1.5% | -1.0% | ? | >57
CCn1c(Cc2ccccc2)nnc1SCC(=O)Nc1ccc(N2CCOCC2)c(Cl)c1 | 14.3% | 5.4% | 3.9% | ? | 40.5% | .
Cc1nn(Cc2ccccc2)c(C)c1NC(=O)c1cc2nc(-c3ccco3)cc(C(F)(F)F)n2n1 | -8.2% | 15.8µM* | ? | -3.2% | -8.2% | >57
N#CCSc1nnc(COc2cccc3ccccc23)n1-c1cccc(Cl)c1 | 26.8% | 33.9% | -26.7% | 2.9% | 8.2% | >57
CC(=O)Nc1ccc(-c2nc(C)c(C(C)=O)n2O)cc1 | 28.8% | -10.9% | -10.0% | -24.0% | 3.5% | 6.59*
CCC(=O)Oc1ccc(-c2nc(-c3cccnc3)no2)cc1 | -11.1% | 8.8% | -22.8% | 12.6µM* | -16.0% | ?
Cn1nc(-c2ccc(N3CCOCC3)c(NC(=O)COc3ccccc3)c2)c2ccccc2c1=O | 9.8% | -2.1% | -19.4% | -0.1% | 10µM* | >57
COC(=O)CCC(=O)c1oc2ccc(Br)cc2c1N | 17.1% | -2.0% | -14.0% | 12.6µM* | 3.0% | .
CN(C)c1ccnc(-c2cccc(NS(C)(=O)=O)c2)n1 | 8.8% | -3.9% | -11.4% | -2.4%[2.29 µM] | 11.0% | .

Screening results (PubChem)
